Assay outcomes deposited in PubChem BioAssay by National Center for Advancing Translational Sciences (NCATS).
FMDV antiviral – foot and mouth disease virus antiviral activity; FMDV antiviral cell-based qHTS; Potency, µM (highest dose often 57.9 µM), for inactives: at the highest dose activity change, negative = inhibition, usual class: inhibitors; 410,000 compounds, 1.2% hits; calls by dose curve; tested in HEK293T cells; also: read-out not given here; potency is read from the fitted curve at half-maximal effect; % is scaled to controls: 0 for no effect and ±100 for the full control effect; nearly all actives have a fitted effect of over 45% in size
LASV entry inh – blocks Lassa virus binding to or entry into cells; 300,000 compounds, 1.2% hits; Lassa virus pseudotype entry inhibition, cell reporter; Potency, µM (doses to about 37.9 µM), without a hit: at the top dose activity change, negative = inhibition, usual class: inhibitors; calls by dose curve; tested in HEK293 cells; also: potency is read from the fitted curve at half-maximal effect; % is scaled to controls: 0 for no effect and ±100 for the full control effect; nearly all actives have a fitted effect of over 50% in size
HCV inh – inhibitors of hepatitis C virus infection; Potency, µM (doses to about 41.8 µM), for the others: at the top dose activity change, negative = inhibition, most hits filed as inhibitors; Huh7.5.1 HCVcc-Cre infection, luciferase reporter, 44 h; 340,000 compounds, 3.4% hits; active = well fitted inhibition curve with a large enough effect; inconclusive = small, poorly fitted or top-dose-only effect, or another doubt; inactive = no such curve, though single readings can be large or run the other way; also: potency is read from the fitted curve at half-maximal effect; % is scaled to controls: 0 for no effect and ±100 for the full control effect
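1,000 cells/well; 4 h culture; + compound; + HCVcc-Cre (~0.5 moi); 44 h; luciferase substrate, RT 15 min; read 15 sec.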
HCMV antiviral – inhibitors of human cytomegalovirus. 410,000 compounds, 4.5% hits. activity change, negative = inhibition, % at 57.5 µM. HFF cells, HCMV-luciferase reporter, 72 h; active compounds read low. AID 1259415; in the data active = activity change below about -60%; inconclusive = no clear call, values can overlap the other calls; inactive = above about -39%; also: % is scaled to controls: 0 for no effect and ±100 for the full control effect
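Human foreskin fibroblasts infected with luciferase-reporter HCMV at MOI 1 PFU/cell, compounds at two doses. Luciferase measured 72 h post infection; normalized to buffer-only basal and Salinomycin (10uM) controls.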
SARS PLP yeast – blocks SARS-CoV papain-like protease in a yeast assay; S. cerevisiae expressing SARS-CoV PLpro, growth rescue; Potency, µM (doses to about 32.9 µM), for the others: at the highest dose activity, positive = growth rescue, hits mostly activators; 330,000 compounds, 0.19% hits; AID 485353; calls by dose curve; also: potency is read from the fitted curve at half-maximal effect; 0% is about no effect; nearly all actives have a fitted effect of over 55% in size
MARV entry inh – blocks Marburg virus binding to or entry into cells; Marburg virus pseudotyped entry inhibition, cell reporter; Potency, µM (doses to about 37.8 µM), inactives show at the highest dose activity change, negative = inhibition, actives largely listed as inhibitors; 300,000 compounds, 1.8% hits; calls by dose curve; tested in HEK293 cells; also: potency is read from the fitted curve at half-maximal effect; % is scaled to controls: 0 for no effect and ±100 for the full control effect
Numbers without * were called inactive; ? = inconclusive; . = not tested or not shown; + = active, no number; [ ] = dose if it differs, or a comment. A selection: hits, their analogues and other compounds. The true share with any hit is near 8%.

SMILES | FMDV antiviral | LASV entry inh | HCV inh | HCMV antiviral | SARS PLP yeast | MARV entry inh
O=S1(=O)N(Cc2ccccc2)CCCN1Cc1ccc(F)cc1Cl | 6.8% | 13.7%[46.1 µM] | . | + | . | .
CCOC(=O)c1ccc(NC(=S)N(CCCN2CCN(CC)CC2)Cc2ccco2)cc1 | -6.2% | ? | ? | -35.2 | -1.5% | ?
COCCCNC(=O)Cc1c(C)c2c(cc(C)c3c(C(C)(C)C)coc32)oc1=O | -16.1% | . | 11.2µM* | -34.1 | 0.2% | .
CCn1c2ccccc2c2cc(/C=N/O)ccc21 | -20.8% | 6.2% | 11.2µM* | -74.4* | -2.1% | -29.8%
C=CCOC(=O)N[C@H](/C(C(=O)OC)=C(\C)NCc1ccccc1)c1cccc(C(F)(F)F)c1 | . | . | . | . | . | 2.8%[14.2 µM]
Cc1ccc(/C=N/NC(=O)CNC(=O)COc2ccccc2)cc1 | 0.0% | 12.4% | 1.7% | -61.3* | 12.0% | 5.2%
CCn1ncc(C2=NOC(C(=O)NCC(C)C)C2)c1C (stereo not given) | 23.3% | ? | 9.9% | 18.2 | -1.5% | 7.5%
COc1ccc(OC)c(N=CC2=C(O)CC(C)(C)CC2=O)c1 | . | 2.0% | 11.2% | 35.5 | -9.1% | 0.2%
CCOc1cc(CNCCc2c[nH]c3ccccc23)cc(Cl)c1OCC | -3.2% | -19.1% | ? | -62.8* | -15.8% | ?
CCOc1ccccc1-n1nnc(-c2nc(-c3ccccc3)no2)c1N | 34.4% | -9.2%[46.1 µM] | . | 41.5 | . | .
C=CCN(c1ccccc1Cl)S(=O)(=O)c1cccc(C(=O)NCCc2ccc(OC)cc2)c1 | -28.2% | 11.6µM* | ? | -65.1* | -11.4% | ?
COc1cccc(C(O)c2nc(-c3ccncc3)cs2)c1 (stereo not given) | ? | . | . | -75.6* | . | .
CN(Cc1cn(C)nc1-c1ccc(Oc2ccccc2)cc1)Cc1cnc2ccccn12 | 11.2µM* | . | ? | 0.0 | -0.7% | .
COc1cccc(-c2cc(=O)c3cc(NC(=O)c4ccc(N(C)C)cc4)ccc3[nH]2)c1 | -19.9% | 0.92µM* | -3.9% | . | 4.9% | ?
COc1ccc(C(=O)N(c2ccc(OC)cc2)S(=O)(=O)c2ccc3c(c2)n(C)c(=O)n3C)cc1 | 3.7% | ? | . | -8.6 | . | ?
C=C1CCC[C@]2(C)C[C@H]3OC(=O)C(CN[C@@H](C)c4ccccc4)[C@H]3CC12 (stereo not given in full) | -24.0% | ? | ? | -63.9* | 1.0% | ?
Cc1oc(-c2cccc(NC(=O)c3ccccn3)c2)nc1CNC(=O)C#Cc1ccccc1 | 15.8% | . | . | . | . | .
COc1cc(OC)cc(C2=Cc3ccc(OC)cc3C(CC(C)=O)N2c2ccc(-c3cccs3)cc2)c1 (stereo not given) | -18.5% | . | . | -82.7* | . | .
C/C(=N/O)C(=O)NCCCn1ccnc1 | . | . | . | . | . | 19.6%[46.1 µM]
COc1ccc(NC(=O)c2cccc(S(=O)(=O)N3CCCCC3)c2)c(OC)c1 | -6.5% | 0.4%[46.1 µM] | -20.2% | -69.0* | -5.5% | -26.9%[46.1 µM]
COc1cc(/C=C/C(=O)c2ccc([N+](=O)[O-])o2)ccc1O | ? | . | ? | -77.0* | 0.6% | .
COc1ccc(CN2C(=O)C(NC(=O)c3ccccc3C)(C(F)(F)F)N=C2c2ccccc2)cc1 (stereo not given) | -23.0% | ? | . | -102.7* | . | ?
COc1ccc(CN2C(=O)C(NC(=O)c3ccc(C)cc3)(C(F)(F)F)N=C2c2ccccc2)cc1 (stereo not given) | -22.6% | -16.8%[46.1 µM] | . | -1.6 | . | -10.7%[46.1 µM]
COCc1ccc(C(=O)N2CCOc3c(cc(-c4cc(C)c5cccc(OC)c5n4)cc3OC)C2)o1 | -4.6% | . | . | . | . | .
C=CCN(c1ccccc1Cl)S(=O)(=O)c1cccc(C(=O)OCC(=O)N(C)C2CCS(=O)(=O)C2)c1 (stereo not given) | -28.1% | ? | 3.55µM* | -30.6 | -0.7% | ?
SMILES | FMDV antiviral | LASV entry inh | HCV inh | HCMV antiviral | SARS PLP yeast | MARV entry inh
Cc1ccc(-c2cc(=O)c3cc(C)ccc3[nH]2)cc1 | -44.6% | 14.6µM* | ? | 0.5 | 4.3% | 8.2µM*
CCNc1nc(C)c2cc(Br)c(=O)n(CC)c2n1 | -12.1% | ? | 8.91µM* | 39.9 | -0.1% | ?
COc1ccc(N(C(=O)c2cccc(C)c2)S(=O)(=O)c2ccc3c(c2)n(C)c(=O)n3C)cc1 | 0.0282µM* | ? | . | 13.6 | . | -26.8%[46.1 µM]
COc1ccc(C=CC(=O)c2ccc(OC)c(OC)c2O)cc1OC | ? | ? | -20.4% | 19.0 | . | ?
O=C(Sc1cccc2cccnc12)c1ccccc1Br | . | . | . | -96.9* | -51.0% | .
CCC1CN(C(=O)N2CCC(C(=O)NCc3ccc(N(C)C)cc3)CC2)c2ccccc2O1 (stereo not given) | -23.0% | -11.6%[46.1 µM] | . | 64.8 | . | .
CCn1nc(C)c2c(-c3ccccc3)cc(=O)n(C(C)C(=O)NCCc3ccccc3)c21 (stereo not given) | -10.0% | ? | . | -17.7 | . | .
O=c1c(=O)n(-c2ccc(F)c(F)c2)ccn1Cc1ccc(F)cc1Cl | 0.4% | -14.8%[46.1 µM] | . | -30.8 | . | .
O=C(CCS(=O)(=O)c1nc(-c2ccc3c(c2)OCO3)cc(C(F)(F)F)n1)Nc1ccc(F)c(Cl)c1 | ? | -13.6%[46.1 µM] | . | -99.9* | . | -23.3%[46.1 µM]
Cc1ccc2c(CN3CCCCC3)cc(=O)oc2c1 | 21.5% | -0.6%[46.1 µM] | 2.2% | -77.3* | 0.1% | 15.2%[46.1 µM]
COc1cc(NC(=O)CCn2c(-c3ccccc3)cc(C(C)=O)c2C)cc(OC)c1 | -18.0% | -11.2%[46.1 µM] | . | 0.0 | . | .
CC(C)C1C(=O)Nc2ccc(S(=O)(=O)NCCc3ccc(Cl)cc3)cc21 (stereo not given) | -6.8% | 6.7%[46.1 µM] | . | -19.9 | . | .
COc1ccc(-n2nnnc2C(CCSC)N2CCC(n3c(=O)[nH]c4ccccc43)CC2)cc1 (stereo not given) | -18.3% | . | . | -35.3 | . | .
Cc1[nH]c2ccc(C(=O)NCCCN3CCN(C)CC3)cc2c1C | -25.9% | . | 2.6% | 16.5 | 24.8% | .
CCOc1ccc(S(=O)(=O)NC(C)(C)C)cc1-c1nc2c(C(C)(C)C)nn(C)c2c(=O)[nH]1 | . | 20.6µM* | 7.08µM* | -36.7 | ? | ?
CCOc1ccccc1NC1(c2ccccc2)C(=O)c2ccccc2C1=O | 6.1% | -0.8%[46.1 µM] | . | 7.6 | . | .
COc1ccc(-c2nc3cc(C)ccc3cc2CN(C(=O)c2cc(C)nn2C)C2CC2)cc1OC | -4.0% | . | . | . | . | .
O=C(COc1ccc([N+](=O)[O-])cc1)NCC1(N2CCOCC2)CCCCC1 | -1.3% | -3.4%[46.1 µM] | . | -6.4 | . | 11.6%[46.1 µM]
C/C(=N\NC(=O)COc1ccc(C(C)(C)C)cc1)c1ccc(N2CCOCC2)cc1 | -9.4% | 1.3µM* | -9.4% | 17.1 | 2.9% | 13.0%
CCOC(=O)c1ccc2[nH]c(-c3ccc(S(=O)(=O)F)cc3)cc(=O)c2c1 | -7.8% | . | -4.1% | 57.1 | 1.4% | .
C/C(=N\O)c1ccc2c(c1)OCCO2 | 2.0% | . | 5.9% | 0.3 | -3.4% | .
COc1ccc(C2=[N+](C)CCn3cccc32)c(OC)c1 | ? | ? | -6.1% | -96.3* | -4.4% | ?
Cn1c(NCC(O)CO)nc2c1c(=O)n(Cc1ccc(Cl)c(Cl)c1)c(=O)n2C (stereo not given) | ? | 3.9% | 0.9% | -31.0 | -8.7% | ?
CNS(=O)(=O)c1cccc(C(=O)OCC(=O)c2c(N)n(C)c(=O)n(C)c2=O)c1 | 14.7% | -16.0% | ? | -13.8 | 0.0% | 9.7%[46.1 µM]
CC(C)(C)OC(=O)N1CCC(c2c(C(=O)Nc3ccc4c(c3)OCO4)cnn2-c2ccc(F)cc2F)CC1 | 17.8% | -23.3%[46.1 µM] | . | ? | . | .
